From ChEMBL document CHEMBL4513216, “Probing the Open Global Health Chemical Diversity Library for Multistage-Active Starting Points for Next-Generation Antimalarials” (ACS Infect Dis, 2020) come the findings set out here.

Each structure is given as a SMILES string. Screen size: about 69,000 compounds; about 8,600 (12%) showed an effect of 50% or more. This excerpt belongs to a sample that is enriched for strong results.

This assay relates to Plasmodium berghei. The assay is described as follows: Screen against P. berghei liver stage (PbLuc), transformed with Luciferase, at 10uM. Particulars: tested at 10 uM. In kind it is functional, HepG2.
Turning to `CCO[C@H]1C[C@@H](O)C12CCN(S(=O)(=O)c1ccccc1OC)CC2`, the INHIBITION was found to be 46.4%. As for `CC(C)c1noc(CCC(=O)Nc2cc(F)ccc2F)n1`, the INHIBITION is listed as 34%.

As to `CNC(=O)C1CCC2(CCN(c3ncc(C)cn3)CC2)CO1` (configuration not stated), the INHIBITION was determined as 11.3%. Next, `COc1ccc(CN2CCC3(CC2)CN(c2ccccn2)CCO3)cc1`: 26.4%; `O=S1(=O)NC2(CCCN(Cc3ccc(F)cc3)C2)COc2ccccc21` (configuration not stated): 0.207%; `COC1CCN(C(=O)CCn2cccn2)CC1`: -9.85%. On to `CN1CC(=O)N(c2cccc(F)c2)CC12CCN(CC1CCOCC1)C2` (configuration not stated), for which the INHIBITION was -4.23%. `COc1cc(N2CCC3(CC2)CN(S(C)(=O)=O)c2ccccc23)ncn1`: the INHIBITION is 46.4%. With `Cc1c(C(=O)N2CCC(N3CCCCC3)CC2)n(C)c2ccc(Cl)cc12`, the INHIBITION turned out to be 69.3%. Next, `Cc1nc(O)cc(CCNC(=O)c2ccccc2N2CCCC2)n1`: 18.5%. In the case of `Cc1c(C)n(CC(O)CN2CCCCCC2)c2c(Cl)cccc12` (configuration not stated), the INHIBITION is listed as -48.6%. Next, `O=C(c1ccc(Cl)cc1)N1CCC(N2CCOC2=O)CC1`: 41.6%. For `c1ccc(OCCCN2CCOC(CNc3cccnn3)C2)cc1` (configuration not stated), the INHIBITION amounted to -65.3%.

Take `Cc1noc(C)c1CNC1CCN(c2ccccc2OC(F)F)C1` (configuration not stated): the INHIBITION is recorded as 67.4%. In the case of `c1nc2c(c(NC3CCC3)n1)CCNCC2`, the INHIBITION amounted to 17.2%. With `CCOc1ccc(C(=O)CCC(=O)N(C)Cc2snnc2C)cc1C`, the INHIBITION was determined as 29.7%.

For the compound `CCN1C(=O)C(C)(C)c2cc(NC(=O)c3ccn(CC)n3)ccc21`, the INHIBITION is reported as -42.9%.

Consider `COc1ccc(Cn2c(=O)n(C)c(=O)c3sccc32)cc1`, for which the INHIBITION amounted to 75.7%. As for `CC(=O)N1CCCN(S(=O)(=O)c2cc3ccccc3o2)CC1`, the INHIBITION was found to be 16.6%. Under `COc1ccc(F)cc1C(=O)N1CCCC(CNS(C)(=O)=O)C1` (configuration not stated) stands -38.7%; under `CCn1nc(C)c(NC(=O)c2cc(NC(=O)C3CC3)n(C)n2)c1C`, 29.7%; under `CCC(CO)N(Cc1ccsc1)Cc1ccccc1C#N` (configuration not stated), 37.6%. Consider `CC(c1cccc(-c2ncccc2C#N)c1)N(C)C` (configuration not stated), for which the INHIBITION came out at 19.3%. Under `CN1CC2(CCN(Cc3ncc[nH]3)CC2)CC1=O` stands 53.7%.

For `CC(Nc1cccc2c1OCCO2)C(=O)Nc1ccc(S(N)(=O)=O)cc1` (configuration not stated), the INHIBITION was -24.9%. Take `CC(CCc1ccc(O)cc1)NC1CCN(C(=O)C(C)C)CC1` (configuration not stated): the INHIBITION is listed as 42.1%. Next, `CN(C(=O)Cn1nc(-c2ccc(F)cc2)oc1=O)c1ccccc1`: 42.6%; `COCCN1C(=O)CO[C@H]2CN(Cc3ccccc3Cl)C[C@@H]21`: 63.4%; `CC(C)(C)CN[C@@H]1CO[C@H](CNC(=O)c2cccs2)[C@H]1O`: -7.29%. `CCc1noc(C2CCCCN2C(=O)c2cccnc2)n1` (configuration not stated): the INHIBITION is -8.9%. With `Cn1nccc1-c1nnn2c1COC(CNCc1nccs1)C2` (configuration not stated), the INHIBITION stood at 38.3%.

In the case of `CN(Cc1cc2n(n1)CCNC2)Cc1n[nH]c2c1CCCCC2`, the INHIBITION is listed as 44.3%.

Turning to `COCCN1CCC(c2nc3ccc(N4CCCC4)cn3n2)CC1`, the INHIBITION is on record as 52%. As to `CC(Cn1cccn1)C(=O)N1CCC(Nc2cccnn2)CC1` (configuration not stated), the INHIBITION is listed as 53.7%.

In the case of `COCCN(Cc1ccoc1)C(=O)CSc1ccc(F)cc1`, the INHIBITION came to 56.5%. Under `Cc1ccc(C(=O)N(C)Cc2nccn2CC(F)(F)F)cn1` stands -16.8%; under `CN1CCC(C)(CN(C)Cc2ccc(CCC(C)(C)O)cc2)C1` (configuration not stated), 32.4%; under `Cc1ccc(CS(=O)(=O)NCc2ccco2)cc1`, 52.1%.

On to `Oc1cc(C2CCCCN2Cc2ccsc2)nc(-c2ccncc2)n1` (configuration not stated), for which the INHIBITION turned out to be 10.9%. `CCc1nnc2n1CCN(C(=O)C(C)Oc1cccc(C#N)c1)C2` (configuration not stated): the INHIBITION is -15%. Next, `CC(C)[C@H](NS(C)(=O)=O)C(=O)NCc1cc(-c2cccc(Cl)c2)nn1C`: 45.6%. For the compound `NCc1cnn(-c2ccccc2C(=O)NCc2ccncc2)c1`, the INHIBITION was 17.1%. In the case of `NC(=O)C(Nc1ccc(Cl)cc1)c1ccc(F)cc1` (configuration not stated), the INHIBITION is listed as 4.81%.

On to `O=C(Nc1ccc(CCN2CCOCC2)cc1)C1CCC1`, for which the INHIBITION is listed as 26.25%. As to `COCc1nc(N(C)C)ncc1C(=O)Nc1ccc(Cl)cc1`, the INHIBITION turned out to be -18.8%.

In the case of `NC(=O)c1ccc(N2CCN(Cc3ccc(F)cc3Cl)CC2)nn1`, the INHIBITION was determined as 81.2%. As for `CN(C)c1nccc(N2CCO[C@H]3CN(CC4CCOCC4)C[C@H]32)n1`, the INHIBITION turned out to be 36.8%. Take `Cc1cnc(C)c(N2CCCC(C/C=C/c3ccccc3)(C(=O)O)C2)n1` (configuration not stated): the INHIBITION was 27.9%. Take `CCSc1ncc(CN2CCN(c3ncc(C)c(N)n3)CC2)cn1`: the INHIBITION is -37.7%.

As for `O=C(NCc1nncn1C1CCCCC1)C1COc2ccccc2C1` (configuration not stated), the INHIBITION was determined as 32.4%.

Regarding `Cn1cccc1C(=O)NC[C@H]1C[C@@H]2CN(C(=O)c3ccno3)C[C@H]2O1`, the INHIBITION was 42.3%.

As for `CCc1ccc(CN2CCN(c3ccc(Cl)nn3)CC2)nc1`, the INHIBITION is reported as -7.94%.
